The list is not random: actives were taken first. Their share in the collection is about 4.1%.
NSD2 HMT inh – NSD2 (human) methyltransferase inhibition; AID 743445; 310,000 compounds, 0.54% hits; NSD2 peptide methylation, AlphaScreen, 120 min; O96028; inhibition, % at 12.5 µM; in the data active = inhibition above about 50%
CASP6 VEID inh – blocks human caspase-6 cleavage activity; purified caspase-6, Z-VEID-R110 cleavage fluorescence; inhibition, % at 12.5 µM; P55212; 350,000 compounds, 0.53% hits; AID 686996;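 active = mean inhibition across replicates at least about 35%, with every replicate also reaching that limit, limit read from the data; inconclusive = only one of the two criteria met; inactive = neither criterion met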
ALR H2O2 inh – human ALR oxidase inhibition via reduced H2O2 | 290,000 compounds, 3.8% hits | purified ALR, DTT oxidation, H2O2 HRP-luminol luminescence | P55789 | AID 485317 | inhibition, % (no concentration beside the values);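 active = mean replicate inhibition above about 79%, with every replicate also reaching it, limit read from the data; inconclusive = only one of the two criteria met; inactive = mean below limit and not every replicate reaching it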
Env fusion inh – HIV envelope-mediated fusion inhibition; HeLa-JRFL Env/CEM21 cell fusion, luciferase; inhibition, % at 12.3 µM; 360,000 compounds, 1.1% hits; AID 651610;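 active = mean replicate inhibition score of at least 50 and every replicate individually at or above 50; inconclusive = only one of the two criteria met; inactive = mean below 50 and not all replicates reaching 50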
PglD inh – PglD (C. jejuni) enzyme inhibition | purified PglD enzyme, DTNB colorimetric CoA detection | inhibition, % at 12.5 µM | 360,000 compounds, 0.098% hits | AID 602405; in the data active = inhibition above about 16%, passing the limit was not always enough; inconclusive = no clear call, values can overlap the other calls
F508del corr – CFTR F508del correction in bronchial cells; CFBE cells, YFP halide quenching; stimulated with forskolin plus potentiator P3; % fluorescence drop versus neutral controls; activity (quench increase), % at 7.58 µM; 350,000 compounds, 0.36% hits; AID 720511;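 active = mean added fluorescence quench of at least 8% versus neutral control, with both replicates also reaching 8%; inconclusive = only one of the mean or replicate conditions met; inactive = mean below 8% and not both replicates reaching 8%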;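 also: cells transiently co-express mutant CFTR-F508del with the halide-sensitive YFP; corrector assay measuring rescue of mutant channel to the surface after 24 h compound exposure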
Numbers stand for hits; n = inactive; u = inconclusive; x = no result given; [ ] = another dose, or the depositor's remark.

SMILES | NSD2 HMT inh | CASP6 VEID inh | ALR H2O2 inh | Env fusion inh | PglD inh | F508del corr
COc1cccc(N2C(=O)CC(Nc3ccc(N4CCOCC4)cc3)C2=O)c1 (stereo unspecified) | x | x | 98.8 | x | n | x
C[C@@H]1CCCCO[C@H](CN(C)Cc2ccc(C(F)(F)F)cc2)[C@@H](C)CN([C@H](C)CO)C(=O)c2cc(NC(=O)Nc3ccc(C(F)(F)F)cc3)ccc2O1 | x | x | x | n | n | n
Clc1ccccc1CSC1=NCCN1 | n | n | x | n | n | n
O=C(c1ccccc1)N(Nc1ccccc1)c1ccccc1 | n | n | 76 | n | x | x
COC(=O)/C=C/c1ccc2c(c1)OCO2 | n | n | n | n | n | n
CN(C)CCCNC(=O)[C@@H]1[C@@H](CO)[C@@H]2Cn3c(ccc(-c4cccc(F)c4)c3=O)[C@H]1N2 | x | n | x | n | x | n
CO[C@@H]1CN(C)C(=O)c2ccc(NC(=O)c3ccccc3)cc2OC[C@H](C)NC[C@H]1C | x | n | x | x | n | n
CC(=O)N1CC(=O)N=C1SCC(=O)Nc1nc(-c2ccccc2)c(-c2ccccc2)s1 | n | x | 98.7 | n | x | x
COc1ccc(N2CCN(C(CNC(=O)c3ccc4c(c3)OCO4)c3cccnc3)CC2)cc1 (stereo unspecified) | n | x | 96.7 | x | n | x
O=C(O)C[C@@H]1C=C[C@H](NC(=O)c2ccccc2F)[C@H](CO)O1 | x | x | x | n | x | n
COc1ccc(C(=O)c2ccc(Cl)c([N+](=O)[O-])c2)cc1 | n | n | 97 | n | x | n
COc1ccc(NC(=O)Nc2cccc3c2O[C@@H](CN(C)S(=O)(=O)c2cccs2)[C@H](C)CN([C@@H](C)CO)C3=O)cc1 | x | n | x | n | n | n
CC(C)CC#Cc1ccc2c(c1)O[C@H](CN(C)Cc1ccc(C(=O)O)cc1)[C@@H](C)CN([C@H](C)CO)S2(=O)=O | x | x | x | n | n | n
C[C@@H](O)C#Cc1ccc([C@@H]2[C@H](CO)N3CCCCN(C(=O)c4ccc(F)cc4)C[C@@H]23)cc1 | x | n | x | x | n | n
C[C@@H]1CN([C@@H](C)CO)S(=O)(=O)c2ccc(C3=CCCC3)cc2O[C@@H]1CN(C)Cc1cccnc1 | x | n | x | n | n | n
COc1cc(/C=N/NC(=O)c2cc(C)oc2C)ccc1O | n | n | 99 | n | n | n
O=C(CSc1nnc(Cn2cnc3ccccc32)o1)Nc1cccc2ccccc12 | x | x | 99 | n | n | x
COc1cccc(NC(=O)CSc2nn3c(=O)c(C)nnc3s2)c1 | n | n | 99 | n | n | n
Cn1c(=O)c2c(nc(CN3CCC(C(N)=O)CC3)n2Cc2c(Cl)cccc2Cl)n(C)c1=O | n | x | n | n | n | x
CCOC(=O)c1c(C)n(C(=O)c2ccco2)c(=O)n1C(=O)c1ccco1 | n | x | 96.8 | n | n | x
COc1ccc(NC(=O)CSCc2ccccc2C)cc1 | n | x | 84.0 | n | n | x
Cc1noc(C)c1S(=O)(=O)Nc1ccc2c(c1)C(=O)N([C@@H](C)CO)C[C@@H](C)[C@@H](CN(C)C(=O)Nc1ccccc1)OCCCC[C@@H](C)O2 | x | n | x | n | n | n
Cc1ccccc1-c1ccc([C@H]2[C@H]3CN(C(=O)Nc4ccc(F)cc4)CC(=O)N3[C@H]2CO)cc1 | x | x | x | x | x | n
Cc1cc(=O)n(C)c(=O)n1CCCCCN1CCCC1 | n | x | 100 | x | n | x
C[C@H](CO)N1C[C@H](C)[C@H](CN(C)S(=O)(=O)c2cccs2)Oc2ccc(NC(=O)Nc3cccc4ccccc34)cc2CC1=O | x | x | x | 75[16.7 µM] | n | n
SMILES | NSD2 HMT inh | CASP6 VEID inh | ALR H2O2 inh | Env fusion inh | PglD inh | F508del corr
Nc1nc(Nc2ccccc2F)nc(NCc2ccccc2)c1[N+](=O)[O-] | n | n | n | n | n | n
CC(=O)Oc1cc2oc(=O)cc(C)c2cc1Cl | n | n | 97 | n | n | n
O=C(c1ccc(S(=O)(=O)NCC2CCCO2)cc1)N1CCN(c2cccc(Cl)c2)CC1 (stereo unspecified) | n | n | x | n | x | 16.0
O=C(CSc1nnc(CNC(=O)c2ccc(F)cc2)o1)Nc1ccc2c(c1)OCCO2 | n | n | n | n | n | n
COCC(=O)Nc1ccc2c(c1)C(=O)N(C)[C@H]1CC[C@@H](CC(=O)NCCc3ccccc3)O[C@H]1CO2 | x | n | x | n | n | n
CN(C)CCCNC(=O)C[C@@H]1C=C[C@H](NC(=O)Cc2cccnc2)[C@@H](CO)O1 | x | n | x | n | n | n
COc1cc(/C=C2/C(=O)NN(c3ccc(C)c(Cl)c3)C2=O)cc([N+](=O)[O-])c1O | n | n | 98.9 | n | n | n
O=C(C[C@@H]1CC[C@H]2[C@@H](COC[C@@H](O)CN2Cc2ccc(C(F)(F)F)cc2)O1)N1CCc2ccccc2C1 | x | n | x | x | n | n
COc1ccc(S(=O)(=O)Nc2cccc(S(=O)(=O)N3CCCCCC3)c2)cc1 | n | x | n | x | n | x
CN1CCN(C(=O)C[C@@H]2C[C@H]3c4cc(NC(=O)NC5CCCC5)ccc4O[C@H]3[C@@H](CO)O2)CC1 | x | n | x | n | n | n
O=C(Cc1ccncc1)Nc1ccc2c(c1)[C@H]1C[C@@H](CC(=O)N3CCOCC3)O[C@@H](CO)[C@H]1O2 | x | x | x | n | n | n
CC1CCCCC1n1c(-c2cccnc2)n[nH]c1=S (stereo unspecified) | n | n | 87.2 | n | x | n
FC(F)(F)c1ccc(Cl)c(-n2c(-c3cc(C4CC4)[nH]n3)n[nH]c2=S)c1 | n | n | 77.8 | n | n | n
CC1=NN(c2ccccc2)C(=O)/C1=C/C=C/C=C/N(C)C | n | x | 96 | n | x | n
O=S(=O)(c1ccc2c(c1)CCCN2)N1CCCC1 | n | n | x | x | n | n
COc1cc(Sc2ccc(C)cc2)c(OC)cc1N | x | x | 98.4 | x | n | x
C[C@H](CO)N1C[C@H](C)[C@@H](CN(C)Cc2ccc(-c3ccccc3)cc2)Oc2ccc(NC(=O)Cc3cn(C)c4ccccc34)cc2CC1=O | x | n | x | n | x | n
CC(C)NC(=O)N(C)C[C@@H]1Oc2c(NS(=O)(=O)c3ccc(Cl)cc3)cccc2C(=O)N([C@@H](C)CO)C[C@@H]1C | x | n | x | n | n | n
Cc1ccc(S(=O)(=O)Nc2cccc3c2O[C@H](CN(C)S(=O)(=O)c2ccc(C)cc2)[C@H](C)CN([C@H](C)CO)C3=O)cc1 | x | n | x | n | n | n
Cn1c(C2CCCCC2)nc2cc(N)ccc21 | n | n | 88.7 | n | n | n
CCC(Sc1ncnc2c1nnn2-c1ccc(F)cc1)C(=O)OC (stereo unspecified) | n | x | 96 | x | n | x
O=c1cc(O)nc(SCc2ccccc2)n1-c1ccc(Cl)cc1 | n | n | 98 | n | n | n
C[C@H](NC(=O)c1nc[nH]c1C(=O)N[C@@H](Cc1ccccc1)C(=O)OC(C)(C)C)C(=O)OC(C)(C)C | x | n | n | n | n | n
O=C1CNC[C@H]2[C@H](c3ccc(C#CC4CCCC4)cc3)[C@H](CO)N12 | x | n | x | x | x | n
COc1ccc(CNC(=O)CCSCc2ccccc2Cl)c(OC)c1 | n | n | n | n | x | x
CSc1cccc(NC(=O)CN2C(=O)c3ccccc3S2(=O)=O)c1 | x | n | 95.2 | n | n | n
CC1CC(C)CN(C(=O)c2ccc3nc[nH]c3c2)C1 (stereo unspecified) | n | n | n | n | n | n

Compound activity (PubChem)
